A selection: hits, their analogues and other compounds. The true share with any hit is near 1.7%.
GLP-1R agonist: agonists of human GLP-1 receptor; HEK293 GLP-1R CRE-luciferase, luminescence, 4-6 h; cells express a hypersensitive GLP-1R form; Potency, µM (top dose mostly 45.6 µM), inactives show at the top dose activation, hits mostly activators; 380,000 tested, 0.007% active; AID 624172; note: % of control where 0% means no effect
Target sequence (P43220 whole entry, looked up): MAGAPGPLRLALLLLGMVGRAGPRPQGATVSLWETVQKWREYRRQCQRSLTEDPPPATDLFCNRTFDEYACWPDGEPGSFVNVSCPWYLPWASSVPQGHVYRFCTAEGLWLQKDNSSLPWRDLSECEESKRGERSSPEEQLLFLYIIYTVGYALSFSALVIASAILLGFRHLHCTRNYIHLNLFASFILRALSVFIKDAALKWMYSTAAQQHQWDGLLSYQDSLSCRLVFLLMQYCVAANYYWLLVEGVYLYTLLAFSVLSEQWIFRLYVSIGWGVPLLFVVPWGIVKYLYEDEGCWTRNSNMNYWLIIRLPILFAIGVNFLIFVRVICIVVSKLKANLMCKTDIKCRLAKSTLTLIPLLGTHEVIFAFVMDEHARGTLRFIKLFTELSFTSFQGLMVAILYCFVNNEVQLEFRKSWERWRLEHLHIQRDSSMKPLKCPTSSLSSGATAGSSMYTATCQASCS
HEK293 tox: cytotoxic in the GLP-1 receptor inverse agonist counter-screen | HEK293 cAMP-luciferase reporter cells, luminescence, 24 h | Potency, µM (top dose mostly 38.3 µM), without a hit: at the top dose activity change, negative = inhibition, most hits filed as inhibitors | AID 624418 | 410,000 tested, 0.13% active;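 note: loss of luciferase light is scored as toxicity; % is set by controls: 0 for no effect and ±100 for the full control effect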
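Step one: seed cells (200 cells/uL, DMEM with 10% Nu serum, 1% pen-strep). Step two: 12-hour incubation at 37 deg C. Step three: pin 23 nL compound, incubate 24 hr. Step four: add luciferase reagent, read luminescence 12 min later.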
GLP1R inv ag: GLP-1 receptor (human) inverse agonism; P43220; HEK293 GLP-1R CRE-luciferase, luminescence, 24 h; GLP-1R form is constitutively active; Potency, µM (highest dose often 38.3 µM), for the others: at the highest dose activity change, negative = inhibition, actives largely listed as inhibitors; 410,000 tested, 1.6% active; AID 624417; note: % is set by controls: 0 for no effect and ±100 for the full control effect; nearly all actives have a fitted effect of over 55% in size
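Luminescence readout: a drop in cAMP-driven luciferase signal flags inverse agonism at a constitutively active GLP-1R stably expressed in HEK293. Compound exposure lasted 24 hr at 37 deg C, 5% CO2.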
Starred values were filed as active, the others as inactive; ? = inconclusive; · = no result shown; [ ] = dose if it differs, or a comment. Calls come from the whole dose curve; as a rule, active = well fitted curve in the direction sought with a large enough effect; inconclusive = small, poorly fitted or top-dose-only effect, or another doubt; inactive = no such curve, though single readings can be large; an effect the other way counts as inactive or inconclusive. Potency is the fitted concentration of half-maximal effect.

SMILES	GLP-1R agonist	HEK293 tox	GLP1R inv ag
CCCCn1c(=N)n(CC(O)COc2ccccc2)c2ccccc21 (stereo not given)	2.1%	?	8.91µM*
C[C@@H]1CN([C@H](C)CO)C(=O)c2cc(NC(=O)Nc3ccc(C(F)(F)F)cc3)ccc2O[C@H]1CN(C)C(=O)Nc1ccc(F)cc1	0.6%	?	?
CC(C)CNC(=S)N(Cc1ccco1)Cc1cc2cc3c(cc2[nH]c1=O)OCCO3	9.5%	?	?
C[C@@H]1CCCCO[C@H](CN(C)Cc2ccccc2)[C@@H](C)CN([C@H](C)CO)C(=O)c2cc(NC(=O)c3ccccc3)ccc2O1	-7.0%	-28.0%	?
O=C(NCC1=C(c2cccc3ccccc23)C[C@@H]2CC[C@H]1N2Cc1ccco1)c1cccs1	-7.7%	?	10µM*
COCCCN1Cc2ccccc2C1=N	0.5%	0.2%	3.5%
CC1(O)CCC2C3CCC4=CC(=O)CCC4(C)C3(F)C(O)CC21C (stereo not given)	9.8%	·	·
CC(C)CCn1c(N)c(C(=O)OCC2CCCO2)c2nc3ccccc3nc21 (stereo not given)	0.3%	253.7%	3.98µM*
CNCCCN1c2ccccc2CCc2ccccc21	-2.2%	-10.5%	3.98µM*
Cc1ccc(S(=O)(=O)N2CCC(C(=O)OCc3ccccc3)CC2)cc1C	12.6%	-10.9%	10µM*
O=c1c2ccccc2nc(/C=C/c2ccc(O)cc2)n1-c1ccc(O)cc1	13.4%	92.6%	-23.7%
CCCCCCCSc1cc(OC)c(CCNC)cc1OC	-17.1%	?	?
COc1ccc(NC(=O)Nc2ccc3c(c2)C(=O)N([C@H](C)CO)C[C@H](C)[C@@H](CN(C)Cc2ccc(Cl)c(Cl)c2)OCCCC[C@@H](C)O3)cc1	-2.0%	3.3%	3.16µM*
O=C1C2C3CCC(C3)C2C(=O)N1c1ccc(OS(=O)(=O)c2ccccc2)cc1 (stereo not given)	9.9%	-3.7%	3.16µM*
CCOP(=O)(OCC)OCC	-5.7%	4.2%	11.9%
NCC(=O)c1ccccc1	7.0%	5.7%	8.6%
COc1ccccc1N1CCN(Cc2ccc(Br)cc2)CC1	7.2%	1.7%	10µM*
CCOc1ccc(C(C)=O)cc1COC(=O)c1ccc2c(c1)NC(=O)CS2	12.7%	?	-15.6%
C=CCOc1ccc(C2C(C#N)=C(N)N(Nc3ccccc3)C3=C2C(=O)CCC3)cc1OC (stereo not given)	0.0%	104.4%	?
COc1cc(CC(C)N)c(OC)cc1C (stereo not given)	-1.4%[110 µM]	·	·
COc1cccc(C(=O)N/N=C(/c2ccccc2)c2ccccn2)c1	-7.1%	?	7.94µM*
COC(=O)C1(C(=O)OC)C[C@H](c2ccc(OC)cc2)N(Cc2ccccc2OC)[C@@H]1c1cccs1	·	1.3%	10µM*
Cc1ccc(S(=O)(=O)Nc2ccc3oc(=O)sc3c2)c(C)c1	-24.7%	?	?
CCCOP(=O)(OCCC)c1nc(-c2ccccc2)oc1NCc1ccccc1	7.9%	9.6%	10µM*
Cc1cccc(C(O)c2ncc(-c3ccccc3Cl)[nH]2)c1C (stereo not given)	-3.2%	5.0%	?
SMILES	GLP-1R agonist	HEK293 tox	GLP1R inv ag
Fc1ccc(Cn2nnnc2C(c2ccc(Cl)cc2)N2CC=C(c3ccc(F)cc3)CC2)cc1 (stereo not given)	2.4%	-2.6%	?
Cc1ccccc1S(=O)(=O)N1C[C@H]2[C@H]3C(=O)N(C4CCCCC4)C(=O)[C@H]3CC(=O)[C@H]2[C@@H]1c1ccc(Cl)cc1	-1.2%	-0.9%	?
Cc1[nH]c2ccc(OC(F)(F)F)cc2c1CCNCc1ccc(Cl)cc1	5.4%	?	3.98µM*
O=C(NCC1=C(c2cccc3ccccc23)C[C@@H]2CC[C@H]1N2Cc1ccco1)c1ccncc1	14.2%	-3.8%	?
COC(=O)C1=C(c2ccc(F)cc2OCc2ccccc2)C[C@@H]2CC[C@H]1N2C(=O)NCc1cccc(OC)c1	1.8%	4.0%	-6.7%
Cc1ccc2c(c1)C1CN(C)CCC1N2C(=O)c1ccco1 (stereo not given)	0.8%	-23.3%	-17.9%
CC[n+]1c(-c2ccccc2)c2cc(N)ccc2c2ccc(N)cc21	-29.6%	?	5.62µM*
Cc1sc2ncnc(N3CCC(C(=O)NCC(=O)Nc4ccc(F)c(F)c4)CC3)c2c1C	-8.2%	?	?
CCCCCCCCCCCCCCCC[n+]1ccccc1	-7.3%	?	3.55µM*
COc1cc(Cn2c(=O)oc3ccc(C)cc32)ccc1OC(C)C	13.5%	-5.4%	?

Compound activity (PubChem BioAssay)
